The list is not random: actives were taken first. Their share in the collection is about 3.3%.
Tau fibril FP: blocks human tau fibril formation measured by polarization | K18 P301L tau heparin fibrillization, Alexa594 FP, 6 h | Potency, µM (top dose mostly 57.7 µM), for the others: top-dose activity, negative = inhibition, usual class: inhibitors | 280,000 tested, 0.39% active; further: nearly all actives have a fitted effect of over 55% in size
Target sequence (P10636 561-689 P618L limits assumed): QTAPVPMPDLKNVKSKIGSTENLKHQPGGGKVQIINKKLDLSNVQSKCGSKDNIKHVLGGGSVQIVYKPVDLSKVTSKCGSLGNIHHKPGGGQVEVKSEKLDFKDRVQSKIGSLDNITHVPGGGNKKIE
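K18 P301L tau (15 uM unlabeled/0.24 uM Alexa 594-labeled, final) + compound + heparin 20 uM final; 100 mM NaOAc pH 7; 6 hr 37 C; ThT 30 uM final added, 1 hr RT; FP ex 555/em 632 nm.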
Tau fluor counter: counter-screen for tau fibril formation inhibitors. tau K18 P301L Alexa594 fluorescence, heparin fibrillization. Potency, µM (doses to about 57.7 µM), without a hit: top-dose activity change, negative = decrease. 280,000 tested, 0.93% active. AID 1463; further: nearly all actives have a fitted effect of over 55% in size
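Human K18 P301L tau (15 uM unlabeled plus 0.24 uM Alexa 594-labeled, final) in 100 mM sodium acetate pH 7 was mixed with compound and 20 uM heparin and incubated 6 hr at 37 C.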
NPSR antagonist: neuropeptide S receptor (human) antagonism, cAMP. Potency, µM (series often up to 38.3 µM), for the others: at the top dose activity change, negative = inhibition, most hits filed as inhibitors. 220,000 tested, 1% active. CHO-NPSR cells, cAMP TR-FRET, antagonist mode. AID 1461. Q6W5P4; further: nearly all actives have a fitted effect of over 50% in size
Target sequence (Q6W5P4 whole entry, looked up): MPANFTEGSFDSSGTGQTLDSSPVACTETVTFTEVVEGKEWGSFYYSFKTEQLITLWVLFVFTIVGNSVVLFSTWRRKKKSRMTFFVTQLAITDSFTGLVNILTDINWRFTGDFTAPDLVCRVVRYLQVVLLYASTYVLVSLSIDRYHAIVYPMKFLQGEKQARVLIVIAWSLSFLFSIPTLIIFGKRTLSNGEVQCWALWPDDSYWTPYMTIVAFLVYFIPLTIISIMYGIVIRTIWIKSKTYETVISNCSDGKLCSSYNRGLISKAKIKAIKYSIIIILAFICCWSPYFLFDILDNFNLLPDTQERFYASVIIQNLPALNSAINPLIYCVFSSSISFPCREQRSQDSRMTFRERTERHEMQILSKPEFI
Tau ThT inhib: tau fibrillization inhibition (ThT binding) | recombinant tau K18 P301L (four-repeat tau fragment), heparin-induced fibrillization, ThT fluorescence | Potency, µM (titrated, usually from 57.4 µM), for inactives: at the highest dose activity, negative = inhibition, hits mostly inhibitors | 270,000 tested, 2.1% active; further: nearly all actives have a fitted effect of over 55% in size
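Recombinant human tau K18 fragment […] carrying P301L, 15 uM unlabeled plus 0.24 uM Alexa 594-labeled, was fibrillized with 20 uM heparin in 100 mM sodium acetate pH 7 for 6 hr at 37 C; 30 uM ThT fluorescence read after 1 hr.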
Luc counter: counter-screen: inhibitors of Kinase-Glo firefly luciferase | Q27757 | Kinase-Glo luciferase, ATP luminescence, 8 min | Potency, µM (top dose mostly 38.3 µM), inactives show at the top dose activity change, negative = inhibition, usual class: inhibitors | 200,000 tested, 0.28% active; further: nearly all actives have a fitted effect of over 60% in size
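Kinase-Glo luciferase light output from ATP and luciferin was measured with 10 uM ATP, within the enzyme's linear range. Buffer: 50 mM imidazole pH 7.2, 50 mM KCl, 7 mM MgCl2, 0.01% Tween 20, 0.05% BSA; luminescence read after 8 min at ambient temperature.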
Starred values were filed as active, the others as inactive; ? = inconclusive; . = no result given; [ ] = dose if it differs, or a comment. The call rests on the fitted dose curve; in most records, active means well fitted curve in the direction sought with a large enough effect; inconclusive means small, poorly fitted or top-dose-only effect, or another doubt; inactive means no such curve, though single readings can be large; an effect the other way counts as inactive or inconclusive. On the % scale 0 is the no-effect control and ±100 the full control effect; potency means the concentration at half of the fitted maximal effect.

SMILES | Tau fibril FP | Tau fluor counter | NPSR antagonist | Tau ThT inhib | Luc counter
O=C(O)COc1ccc(/C=C/c2nc3ccc([N+](=O)[O-])cc3s2)cc1 | -10.8% | -24.1% | ? | 2µM* | .
CC(C)(C)c1cc(NCc2ccccn2)n2ncc(-c3ccccc3)c2n1 | 11.3% | 10µM*[quencher] | ? | ? | .
CC1CCCCN1CCCNC(=O)c1sc2ncccc2c1-n1cccc1 (stereo unspecified) | -1.0% | 1.3% | . | 5.2% | .
CN=CC1=C(O)CC(C)(C)CC1=O | 0.1% | -0.4% | -7.7%[46.1 µM] | -2.8% | 5.3%
Cc1ccc(C)c(Cn2c(C(C)NC(=O)c3ccc(F)cc3)nc3ccccc32)c1 (stereo unspecified) | -2.0% | -6.8% | . | -3.9% | .
O=C(/C=C/NNC(=O)c1cccc(Br)c1)c1cccc(Br)c1 | 0.7% | ? | -14.5%[46.1 µM] | 14.1µM* | -3.5%
O=C(/C=C/c1ccc(O)c(O)c1)OCCc1ccccc1 | ? | 11.2µM*[quencher] | -19.6%[46.1 µM] | ? | -3.9%
CC[C@H](C(=O)[C@H](C)[C@H](O)[C@H](C)CCc1ccc(C)c(O)c1C(=O)O)[C@H]1O[C@](CC)([C@@H]2CC[C@@](O)(CC)[C@H](C)O2)C[C@H]1C | . | . | . | . | 2.6%[17.1 µM]
CN1C(=O)/C(=C\c2cc(N=Nc3ccccc3)ccc2O)SC1=S | ? | 4.47µM*[quencher] | ? | 3.55µM* | ?
CC(=O)N1/C(=C/c2ccc(N(C)C)cc2)C(=O)c2ccccc21 | -12.3% | 10µM*[quencher] | -10.9% | 10µM* | -17.1%
O=S(=O)(NN1CCOCC1)c1ccc(Cl)s1 | ? | -5.4% | 10.0% | ? | 1.0%
CCC(=O)N/N=C/c1ccc(-c2ccc([N+](=O)[O-])cc2)o1 | 2.0% | -27.7% | 32.2% | 7.94µM* | -2.7%
O=C(/C=C/c1cccs1)c1ccc(N2CCOCC2)cc1 | -5.0% | -22.2% | -17.7% | 15.8µM* | ?
O=C(NCCSc1c(-c2ccccc2)[nH]c2ccccc12)c1cc2ccccc2oc1=O | -11.8% | 7.08µM*[quencher] | -23.2% | ? | -1.9%
CC(=O)Nc1ccc(NC2=C(Cl)C(=O)c3ccccc3C2=O)cc1 | 10µM* | 2.24µM*[quencher] | 10µM* | 2µM* | ?
C[C@H](NC(=O)c1[nH]cnc1C(=O)Nc1ccc(Cl)cc1)C(=O)OC(C)(C)C | 25.1µM* | ? | -31.8% | 9.9% | .
CN(C)CCNC(=O)c1ccccc1 | -6.1% | -6.3% | -5.0%[46.1 µM] | -5.3% | 2.9%
Nc1nc(Nc2ccc(Cl)cc2)nc2ccccc12 | ? | ? | -8.3%[46.1 µM] | -8.9% | 14.1µM*
Cc1ccc(OCCCSc2nc(-c3ccc(C(C)(C)C)cc3)nc3cc(=O)[nH]n23)cc1C | -4.4% | 0.7% | . | -2.8% | .
COc1cc(NC(=O)Nc2ccc3c(c2)OCO3)cc(OC)c1OC | 4.0% | -17.5% | -2.4% | -5.0% | 2.0%
CC(=O)c1ccc(N2CCN(C(=O)Nc3cn(CC(C)C)c(=O)c4ccccc34)CC2)cc1 | -0.4% | -4.2% | . | ? | .
Cc1ccc(C(=O)c2ccccc2C(=O)OCC(=O)Nc2cccc([N+](=O)[O-])c2)cc1 | ? | 15.8µM*[quencher] | -20.0%[46.1 µM] | -17.9% | 2.4%
COc1cc(OC)c(C(=O)/C=C/c2ccccc2)c(O)c1O | 5.0% | -27.9% | ? | 12.6µM* | .
COc1ccc(C(=O)c2coc3c2C(=O)C(=O)c2ccccc2-3)cc1 | ? | ? | ? | 2.82µM* | .
Fc1cccc(Cl)c1CNc1ccc(N2CCCC2)cc1 | 11.2µM* | ? | -31.1% | 5.62µM* | -1.0%
SMILES | Tau fibril FP | Tau fluor counter | NPSR antagonist | Tau ThT inhib | Luc counter
Cc1ccc2cc(C#N)c(SCC(=O)NNC(=O)Cc3ccccc3)nc2c1 | -8.1% | 10.5% | 7.94µM* | 7.9% | 0.0%
Cc1ccc(NC(=O)c2cc3ccccn3n2)cc1F | -5.7% | -27.7% | . | -10.5% | .
CCC1=C2CC[C@H]3C(=O)NC(=O)[C@H]3[C@H]2[C@@]2(Cc3ccccc3)C(=NCC3CC3)OC(=O)N2C1=O | -0.5% | 0.1% | . | -5.2% | -2.8%
O=C(O)CCCSc1nc2ccccc2s1 | . | . | . | . | -5.0%[7.66 µM]
COc1cc(NC(=O)CSc2nccn2C)cc(OC)c1OC | -1.5% | -6.8% | . | -3.8% | .
Cc1ccc(C)c(CSc2nc3ccncc3n2CC(=O)Nc2ccc(N(C)C)cc2)c1 | ? | 10µM*[quencher] | . | ? | .
CCOC(=O)C1=C(O)/C(=C\c2ccc(OC)c(OC)c2)N=C1C | ? | 0.1% | ? | ? | -2.9%
O=C(NN=c1c(=O)c2ccccc2c1=O)c1ccccc1 | ? | -25.1% | -0.5%[46.1 µM] | 5.62µM* | 2.1%
CN1/C(=C/C2CC(=O)N(c3ccc([N+](=O)[O-])cc3)C2=O)C(C)(C)c2ccccc21 (stereo unspecified) | -1.2% | ? | -16.3%[46.1 µM] | 14.1µM* | -0.6%
CCCN1C(=O)/C(=C/c2ccco2)SC1=Nc1ccc(OC)cc1 | -4.1% | -18.1% | -33.7%[46.1 µM] | ? | 6.4%
CCc1ccc(NS(=O)(=O)c2ccc3[nH]cc(C(=O)NCCc4ccccc4)c(=O)c3c2)cc1 | ? | 1.3% | . | 7.7% | .
CC[C@@H]1C(c2ccc(F)cc2)=NN(c2ccc(Br)cc2)[C@H]1C(=O)N1CCOC1=O | 8.1% | 10µM*[quencher] | . | ? | 2.3%[39.9 µM]
O=S(=O)([N-]c1nc2ccccc2nc1-n1cc[n+](Cc2ccccc2)c1)c1ccc(Br)cc1 | -9.3% | 5.9% | ? | 6.0% | .
Cc1ccc2c(c1)C(=O)[C@@]1(O)CCN(c3ccccc3)C1=N2 | -4.6% | -20.1% | . | 20µM* | -0.5%
COc1ccc(C2=NN(S(C)(=O)=O)C(c3cn(-c4ccccc4)nc3-c3cccs3)C2)cc1 (stereo unspecified) | 20µM* | ? | . | 8.1% | .
CCOC(=O)c1ccc(NC(=O)c2nc[nH]c2C(=O)N[C@@H](CC(C)C)C(=O)OCc2ccccc2)cc1 | 8.91µM* | -30.0% | ? | ? | .
COc1ccc(/C=C/C(=O)c2cc3c(cc2N)OCO3)cc1 | -1.9% | 15.8µM*[quencher] | -10.3% | 2.82µM* | ?
COc1ccccc1CNS(=O)(=O)c1ccc2[nH]c3c(c2c1)CCCCC3 | ? | 15.8µM*[quencher] | . | -9.3% | .
C=CC(C1=CC(=O)C=CC1=O)c1ccccc1 (stereo unspecified) | -14.2% | ? | . | ? | -0.5%
O=C(Nc1ccc2c(c1)OCCO2)c1cc2sccc2n1Cc1ccc(F)cc1 | 4.8% | ? | ? | -14.5% | 0.4%
CC(C)(C)c1ccc(C(=O)Nc2ccc(N3CCOCC3)cc2)cc1 | -12.3% | ? | -25.4%[46.1 µM] | 4.47µM* | -0.1%
CN[C@@H]1[C@H](O[C@@H]2O[C@H](C)[C@@](O)(CO)[C@H]2O[C@H]2[C@H](O)[C@H](O)[C@H](N=C(N)N)[C@@H](O)[C@@H]2N=C(N)N)O[C@@H](CO)[C@H](O)[C@H]1O | -11.8% | -9.7% | . | ? | 0.9%[39.9 µM]
O=C(C1=C(O)C(=O)N(c2ncccn2)C1c1ccc(Cl)c(Cl)c1)c1ccco1 (stereo unspecified) | ? | ? | -16.0%[46.1 µM] | 17.8µM* | 4.6%
Nc1cccc(OCc2nc(N)nc(N)c2-c2ccc(Cl)cc2)c1 | . | . | . | . | -2.7%[7.66 µM]
c1csc(-c2cn3ccc4ccccc4c3n2)c1 | -48.5% | -26.4% | -5.5% | 10µM* | -9.6%
COc1cccc(-c2nc(NCC3CCCO3)c3ccccc3n2)c1O (stereo unspecified) | 19.2% | 20µM*[quencher] | ? | ? | 2.4%
Cc1nc2ccn(Cc3ccccc3)c(=O)c2cc1C(=O)Nc1ccc(F)cc1Cl | 6.9% | 6.7% | . | 0.1% | .
CCOc1ccc(-n2c(SCC(=O)NCc3ccco3)nnc2-c2c[nH]c3ccccc23)cc1 | 1.4% | -24.8% | 12.6µM* | -14.9% | 4.8%
